Data: PubChem BioAssay (NCI)
Compounds without any hit were thinned out: in the full panel of roughly 79,000, 15% have a hit. The source made the active and inactive calls. Rule as the data show it: active = growth inhibition above about 70%; inactive = the rest.

Legend:
[1] = NCI Yeast Anticancer Drug Screen. Data for the rad52 strain (AID 147);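 also: 0% = growth of vehicle-treated control cultures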; settings: S. cerevisiae rad52 mutant growth inhibition, hits give high values
How it was run: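 The repair-mutant yeast strain was incubated with compounds, then growth was read and inhibition derived relative to vehicle.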

[2] = NCI Yeast Anticancer Drug Screen. Data for the wt1 strain (AID 149);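 also: 0% = growth of vehicle-treated wt1 cultures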; settings: S. cerevisiae wt1 strain (SPY 50644) growth inhibition, hits give high values
How it was run: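 Using yeast strain wt1, compound-induced growth inhibition was determined against vehicle-treated cultures.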

[3] = NCI Yeast Anticancer Drug Screen. Data for the rad50EPP+ strain (AID 151);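 also: 0% = growth of vehicle-treated control cultures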; settings: S. cerevisiae rad50 mutant strain, hits give high values
How it was run: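 Vehicle-normalised growth inhibition; rad50EPP+ yeast strain, altered in DNA damage repair, compound-treated.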

[4] = NCI Yeast Anticancer Drug Screen. Data for the mgt1 strain (AID 153); settings: S. cerevisiae mgt1 mutant growth inhibition, hits give high values
How it was run: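 Vehicle-normalized growth inhibition is determined in mgt1 yeast, a strain selected for a defined alteration in DNA repair or cell cycle control.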

[5] = NCI Yeast Anticancer Drug Screen. Data for the rad50 strain (AID 155);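 also: 0% = growth of vehicle-only cultures of the same strain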; settings: S. cerevisiae rad50 strain growth inhibition, hits give high values
How it was run: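 Relative growth inhibition (compound vs vehicle) was measured in yeast with a defined repair-gene alteration.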

[6] = NCI Yeast Anticancer Drug Screen. Data for the mec2-1 strain (AID 157); settings: S. cerevisiae mec2-1 strain, hits give high values
How it was run: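 Mutant yeast (mec2-1) grown with compound; growth inhibition relative to vehicle control reported.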

[7] = NCI Yeast Anticancer Drug Screen. Data for the rad14 strain (AID 159);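 also: 0% = growth of vehicle-treated control cultures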; settings: S. cerevisiae rad14 strain growth inhibition, hits give high values
How it was run: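 Screen for anticancer potential: a yeast strain altered in DNA damage repair is grown with compound, and reduced growth is quantified against vehicle controls.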

[8] = NCI Yeast Anticancer Drug Screen. Data for the sgs1 mgt1 strain (AID 161);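 also: 0% = growth of cultures given vehicle only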; settings: S. cerevisiae sgs1 mgt1 strain, hits give high values
How it was run: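 Percent growth inhibition was derived by comparing compound-exposed mutant yeast with vehicle-exposed cultures. The strain carries alterations in DNA damage repair.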

[9] = NCI Yeast Anticancer Drug Screen. Data for the CLN2oe strain (AID 163);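 also: 0% = growth of vehicle-only control cultures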; settings: S. cerevisiae CLN2oe strain, hits give high values
How it was run: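 Compounds are applied to yeast harbouring a defined cell-cycle control change; reduced growth compared with vehicle-treated controls gives the value.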

[10] = NCI Yeast Anticancer Drug Screen. Data for the cln2 rad14 strain (AID 165);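 also: 0% = growth equal to vehicle treated cultures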; settings: S. cerevisiae cln2 rad14 strain, hits give high values
How it was run: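 Readout is yeast growth inhibition versus vehicle-treated controls, using a strain with cln2 and rad14 alterations exposed to compound.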

[11] = NCI Yeast Anticancer Drug Screen. Data for the bub3 strain (AID 167); settings: S. cerevisiae bub3 mutant strain, hits give high values
How it was run: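 Screening used yeast with an engineered genetic alteration affecting cell cycle control. Compound-exposed cultures were compared with vehicle cultures, and reduced growth was taken as inhibition.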

[12] = NCI Yeast Anticancer Drug Screen. Data for the wt2 strain (AID 169);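 also: 0% = growth of vehicle-treated yeast cultures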; settings: S. cerevisiae wt2 strain growth inhibition, hits give high values
How it was run: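 Against vehicle-treated controls, the growth of yeast exposed to each compound was compared, and the inhibition was recorded.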

[13] = NCI Yeast Anticancer Drug Screen. Data for the mlh1 strain (AID 171);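 also: 0% = growth of vehicle-treated control cultures of the same strain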; settings: S. cerevisiae mlh1 strain growth inhibition, hits give high values
How it was run: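 Measured: yeast growth. Reference: vehicle-treated controls. Organism: strain with a defined alteration affecting DNA damage repair or cell cycle control, treated with compound.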

[14] = NCI Yeast Anticancer Drug Screen. Data for the sgs1 strain (AID 173);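 also: 0% = growth of vehicle-only control cultures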; settings: S. cerevisiae sgs1 mutant, hits give high values
How it was run: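 Each compound was added to cultures of the altered yeast strain. Growth was recorded, and inhibition was derived by comparison with vehicle controls.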

[15] = NCI Yeast Anticancer Drug Screen. Data for the mlh1 rad18 strain (AID 175); settings: S. cerevisiae mlh1 rad18 strain growth inhibition, hits give high values
How it was run: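 Genetically defined yeast (DNA repair-deficient) exposed to compounds; growth inhibition determined relative to vehicle.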

[16] = NCI Yeast Anticancer Drug Screen. Data for the rad18 strain (AID 177); settings: S. cerevisiae rad18 mutant growth inhibition, hits give high values
How it was run: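 Vehicle-treated cultures served as the baseline for scoring compound-induced growth inhibition in DNA-repair-mutant yeast.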

[17] = at 5.0 µM (retest, dose inferred, filed as 0.5)
[18] = at 50.0 µM (retest, dose inferred, filed as 5.0)

Measured: growth inhibition

C#CCCCc1ccccc1
inactive: [1]; at 1.2 µM -67% | [1]; at 3.7 µM -68% | [1]; at 11.0 µM -68% | [1]; at 33.0 µM -43% | [1]; at 100.0 µM 66% | [2]; at 1.2 µM -29% | [2]; at 3.7 µM -24% | [2]; at 11.0 µM -28% | [2]; at 33.0 µM -9% | [2]; at 100.0 µM 57% | [3]; at 1.2 µM -65% | [3]; at 3.7 µM -72% | [3]; at 11.0 µM -55% | [3]; at 33.0 µM 23% | [3]; at 100.0 µM 67% | [4]; at 1.2 µM -19% | [4]; at 3.7 µM -14% | [4]; at 11.0 µM -7% | [4]; at 33.0 µM 16% | [5]; at 1.2 µM -48% | [5]; at 3.7 µM -45% | [5]; [17] -13% | [5]; at 11.0 µM -36% | [5]; at 33.0 µM -24% | [5]; [18] 37% | [5]; at 50.0 µM 24.1% | [5]; at 100.0 µM 65% | [6]; at 1.2 µM -21% | [6]; at 3.7 µM -12% | [6]; [17] -13% | [6]; at 11.0 µM -41% | [6]; at 33.0 µM 31% | [6]; [18] 18% | [6]; at 50.0 µM 47.4% | [7]; at 1.2 µM -36% | [7]; at 3.7 µM -39% | [7]; at 11.0 µM -31% | [7]; at 33.0 µM -17% | [8]; [17] -9% | [8]; [18] 15% | [8]; at 50.0 µM 63.6% | [9]; at 1.2 µM -7% | [9]; at 3.7 µM -5% | [9]; at 11.0 µM 4% | [9]; at 33.0 µM 2% | [10]; [17] 17% | [10]; [18] 37% | [10]; at 50.0 µM 18.1% | [11]; at 1.2 µM -31% | [11]; at 3.7 µM -33% | [11]; [17] 0% | [11]; at 11.0 µM -25% | [11]; at 33.0 µM 2% | [11]; at 50.0 µM 39.9% | [12]; at 1.2 µM -52% | [12]; at 3.7 µM -55% | [12]; at 11.0 µM -54% | [12]; at 33.0 µM -31% | [12]; at 100.0 µM 14% | [13]; at 1.2 µM -20% | [13]; at 3.7 µM -22% | [13]; at 11.0 µM -26% | [13]; at 33.0 µM 19% | [14]; at 1.2 µM -48% | [14]; at 3.7 µM -61% | [14]; at 11.0 µM -56% | [14]; at 33.0 µM -12% | [15]; [17] 15% | [15]; at 50.0 µM 26.7% | [16]; at 1.2 µM -56% | [16]; at 3.7 µM -49% | [16]; at 11.0 µM -58% | [16]; at 33.0 µM -28% | [16]; at 100.0 µM 65%
active: [4]; at 100.0 µM 91% | [6]; at 100.0 µM 98% | [7]; at 100.0 µM 94% | [9]; at 100.0 µM 73% | [11]; [18] 79% | [11]; at 100.0 µM 97% | [13]; at 100.0 µM 98% | [14]; at 100.0 µM 89% | [15]; [18] 70%

N#CN=Nc1cc(Cl)c(N=NC#N)cc1Cl
inactive: [1]; at 1.2 µM -27% | [1]; at 3.7 µM -19% | [1]; at 11.0 µM -18% | [1]; at 33.0 µM 2% | [1]; at 100.0 µM 68% | [2]; at 1.2 µM -6% | [2]; at 3.7 µM -5% | [2]; at 11.0 µM -6% | [2]; at 33.0 µM -3% | [2]; at 100.0 µM 47% | [3]; at 1.2 µM -4% | [3]; at 3.7 µM -3% | [3]; at 11.0 µM 6% | [3]; at 33.0 µM 31% | [4]; at 1.2 µM -10% | [4]; at 3.7 µM -6% | [4]; at 11.0 µM -6% | [4]; at 33.0 µM 28% | [5]; at 1.2 µM -15% | [5]; at 3.7 µM -8% | [5]; [17] -22% | [5]; at 11.0 µM -7% | [5]; at 33.0 µM 3% | [5]; [18] 64% | [5]; at 100.0 µM 55% | [6]; at 1.2 µM -14% | [6]; at 3.7 µM -17% | [6]; [17] 12% | [6]; at 11.0 µM -18% | [6]; at 33.0 µM -3% | [6]; at 50.0 µM 46% | [7]; at 1.2 µM 1% | [7]; at 3.7 µM 4% | [7]; at 11.0 µM 11% | [7]; at 33.0 µM 32% | [8]; [17] -5% | [8]; [18] -4% | [8]; at 50.0 µM 60.2% | [9]; at 1.2 µM -25% | [9]; at 3.7 µM -6% | [9]; at 11.0 µM -6% | [9]; at 33.0 µM -8% | [9]; at 100.0 µM 67% | [10]; [17] 33% | [10]; [18] 55% | [10]; at 50.0 µM 20.6% | [11]; at 1.2 µM -19% | [11]; at 3.7 µM 2% | [11]; [17] -1% | [11]; at 11.0 µM -7% | [11]; at 33.0 µM 25% | [11]; at 50.0 µM 43.8% | [12]; at 1.2 µM 2% | [12]; at 3.7 µM 1% | [12]; at 11.0 µM 0% | [12]; at 33.0 µM 3% | [12]; at 100.0 µM 30% | [13]; at 1.2 µM 22% | [13]; at 3.7 µM 10% | [13]; at 11.0 µM 12% | [13]; at 33.0 µM 29% | [14]; at 1.2 µM -25% | [14]; at 3.7 µM -15% | [14]; at 11.0 µM -13% | [14]; at 33.0 µM 13% | [15]; [17] -10% | [15]; at 50.0 µM 38.2% | [16]; at 1.2 µM -8% | [16]; at 3.7 µM -16% | [16]; at 11.0 µM -11% | [16]; at 33.0 µM 14%
active: [3]; at 100.0 µM 79% | [4]; at 100.0 µM 70% | [5]; at 50.0 µM 83.8% | [6]; [18] 87% | [6]; at 100.0 µM 78% | [7]; at 100.0 µM 85% | [11]; [18] 96% | [11]; at 100.0 µM 88% | [13]; at 100.0 µM 87% | [14]; at 100.0 µM 94% | [15]; [18] 98% | [16]; at 100.0 µM 82%
